# From PubChem
# Rows were chosen to be rich in hits. Some 5.3% of all compounds tested hit in one or more screens of this group.
# Six1-Eya2 inh: inhibitors of human Six1/Eya2 interaction | Q15475+O00167 | AlphaScreen GST-Six1/His-Eya2 binding, biochemical; stronger effect = lower value | activity change, % (no concentration beside the values) | 0.56% of 360,000 active | AID 651725; in the data active = activity change below about -65%; inconclusive = mostly about -30% to -63%; also: % is scaled to controls: 0 for no effect and ±100 for the full control effect
#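 Compounds are tested against tagged Six1 and Eya2 proteins bridged by glutathione donor and nickel acceptor beads; after a one-hour incubation at 37 °C without light, AlphaScreen emission is recorded.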
# HP1b chromo inh: inhibitors of HP1-beta chromodomain binding to methylated histone tails; Potency, µM (highest dose often 114 µM), for the others: at the top dose activity change, negative = inhibition, hits mostly inhibitors; P83916; AlphaScreen HP1-beta / biotin-H3K9me3 peptide binding; 0.56% of 390,000 active; AID 540317; also: potency is read from the fitted curve at half-maximal effect; nearly all actives have a fitted effect of over 70% in size
# Target sequence (P83916 whole entry, looked up): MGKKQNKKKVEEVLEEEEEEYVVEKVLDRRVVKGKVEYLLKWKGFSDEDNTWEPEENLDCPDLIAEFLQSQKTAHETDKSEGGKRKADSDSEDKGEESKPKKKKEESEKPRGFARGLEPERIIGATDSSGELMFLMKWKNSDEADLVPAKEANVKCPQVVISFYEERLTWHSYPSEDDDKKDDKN
#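 AlphaScreen: HP1-beta (50 nM) preformed 30 min with biotin-H3(1-18)K9me3 peptide (50 nM) in PBS pH 7.4, 0.01% Tween-20. Compound added for 30 min at RT, then streptavidin donor/nickel chelate acceptor beads (10 ug/mL) for 30 min.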
# BAZ2B inh: inhibitors of human BAZ2B bromodomain | Q9UIF8 | AlphaScreen BAZ2B-H3K14Ac peptide displacement | Potency, µM (highest dose often 114 µM), for inactives: at the highest dose activity change, negative = inhibition, usual class: inhibitors | 4.4% of 360,000 active | AID 504333; also: potency is read from the fitted curve at half-maximal effect; % is scaled to controls: 0 for no effect and ±100 for the full control effect; nearly all actives have a fitted effect of over 60% in size
#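 BAZ2B (50 nM) with biotin-H3(5-23)K14Ac peptide (50 nM) in PBS pH 7.4, 0.01% Tween-20, preformed 30 min, then compound 30 min at room temperature; top concentration 110uM. AlphaScreen streptavidin donor/nickel chelate acceptor beads (10 ug/mL final), 20 min dark, signal read.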
# JMJD2A Tudor: inhibitors of human JMJD2A Tudor domain; O75164; AlphaScreen JMJD2A-Tudor / H3K4me3 peptide binding; Potency, µM (highest dose often 114 µM), inactives show at the top dose activity change, negative = inhibition, most hits filed as inhibitors; 4.4% of 390,000 active; AID 504339; also: potency is read from the fitted curve at half-maximal effect; % is scaled to controls: 0 for no effect and ±100 for the full control effect; nearly all actives have a fitted effect of over 50% in size
# TDP1 inh: inhibitors of human tyrosyl-DNA phosphodiesterase TDP1; 0.28% of 350,000 active; Q9NUW8; Potency, µM (series often up to 130 µM), inactives show at the highest dose activity change, negative = inhibition, most hits filed as inhibitors; recombinant TDP1, AlphaScreen DNA substrate cleavage; also: potency is read from the fitted curve at half-maximal effect; % is scaled to controls: 0 for no effect and ±100 for the full control effect; nearly all actives have a fitted effect of over 40% in size
# Target sequence (Q9NUW8 whole entry, looked up): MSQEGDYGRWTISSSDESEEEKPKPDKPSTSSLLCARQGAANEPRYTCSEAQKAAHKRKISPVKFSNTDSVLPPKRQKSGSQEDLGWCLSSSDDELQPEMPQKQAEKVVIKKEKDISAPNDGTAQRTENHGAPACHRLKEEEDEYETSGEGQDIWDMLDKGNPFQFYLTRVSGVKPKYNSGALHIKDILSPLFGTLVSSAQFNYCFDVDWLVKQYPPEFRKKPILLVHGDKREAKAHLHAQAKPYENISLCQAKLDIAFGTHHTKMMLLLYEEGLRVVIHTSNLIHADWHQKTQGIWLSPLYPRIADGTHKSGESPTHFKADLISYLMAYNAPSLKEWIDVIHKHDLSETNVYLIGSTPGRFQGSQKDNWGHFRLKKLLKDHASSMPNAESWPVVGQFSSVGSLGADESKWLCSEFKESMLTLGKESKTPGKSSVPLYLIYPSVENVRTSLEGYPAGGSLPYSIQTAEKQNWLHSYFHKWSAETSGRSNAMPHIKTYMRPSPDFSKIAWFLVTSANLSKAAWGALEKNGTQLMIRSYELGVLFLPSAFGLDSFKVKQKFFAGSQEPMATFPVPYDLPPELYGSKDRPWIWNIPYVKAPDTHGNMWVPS
#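 Recombinant human Tdp1 (E. coli-expressed, 1 nM final) preincubated with compounds 15 min at room temperature, then 5'-biotin/3'-phosphotyrosine-FITC DNA substrate (15 nM final) added for 5 min. AlphaScreen beads (10 ug/ml final) added 10 min; cleavage lowers signal.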
# CtBP-E1A blk: CtBP/E1A binding inhibition; AlphaScreen GST-E1A/His-CtBP binding, 1536-well; stronger effect = lower value; 0.49% of 340,000 active; activity change, % (concentration not given with the values); in the data active = activity change below about -65%; inconclusive = mostly about -30% to -63%; also: % is scaled to controls: 0 for no effect and ±100 for the full control effect
#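 GST-E1A and His-tagged CtBP (125 nM each as 5X stock) were preincubated with pin-transferred compound for 2 h at 37 °C in the dark, then glutathione donor and nickel acceptor beads were added for 1 h before AlphaScreen reading.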
# Starred values were filed as active, the others as inactive; ? = inconclusive; . = no result given; ! = not confirmed by another sample; [ ] = another dose, or the depositor's remark. Unless noted, calls follow the shape of the dose curve; as a rule, active = well fitted inhibition curve with a large enough effect; inconclusive = small, poorly fitted or top-dose-only effect; inactive = no such curve, though single readings can be large or run the other way.
SMILES,Six1-Eya2 inh,HP1b chromo inh,BAZ2B inh,JMJD2A Tudor,TDP1 inh,CtBP-E1A blk
Cn1c(C(=O)NCc2ccco2)cc2c(=O)[nH]c3ccccc3c21,-25.0,46.9%,-7.7%,100µM*,0.0%,-19.7
COc1ccc(OC)c(CNc2ccc([N+](=O)[O-])cc2C)c1,-19.2,?,?,28.2µM*,8.1%,-18.3
O=C1NC(=S)SC1=C1CCCC1,-9.0,1.1%,31.6µM*,?,.,-2.3
NS(=O)(=O)c1ccc(CCNC(=O)CCS(=O)(=O)c2ccc(Br)cc2)cc1,-10.6,17.8µM*,31.6µM*,31.6µM*,.,.
CC(C)C(=O)Nc1ccc2nc(SCCOc3ccccc3)sc2c1,.,11.8%,-12.6%,-12.3%,5.7%,.
Cc1cc(-c2ccccc2)nnc1NCCN1CCOCC1,-2.4,42.0%,?,79.4µM*,8.2%,-3.1
COc1ccc(/C=c2/sc3n(c2=O)C(c2ccccc2OC)C2=C(N=3)c3ccccc3CC2)cc1O (stereo unspecified),-16.7,-5.7%,?,?,6.7%,-16.1
O=C(NCC(c1ccc(Cl)cc1)N1CCCCC1)c1ccccc1 (stereo unspecified),.,34.1%,-9.1%,-10.6%,3.6%,.
Cc1onc(-c2c(Cl)cccc2Cl)c1C(=O)N[C@H]1C(=O)N2[C@H]1SC(C)(C)[C@H]2C(=O)O,.,.,.,.,15.4%[21 µM],.
O=C(CCc1ccc(Oc2cc([N+](=O)[O-])cc([N+](=O)[O-])c2)cc1)N1CCCCCC1,?,?,25.1µM*,39.8µM*,2.7%,-23.5
Cc1ccc(-c2cn3c(n2)sc2cc(C(=O)NC(C)C45CC6CC(CC(C6)C4)C5)ccc23)cc1 (stereo unspecified),.,17.5%,-4.7%,-18.4%,0.0%,.
CCN(CC)c1ccc(CNC(=O)C/C(C)=N/NC(=O)COc2ccc(C)cc2Br)cc1,-16.6,?,44.7µM*,?,.,-22.2
O=C(COc1ccccc1)NCC(c1cccs1)S(=O)(=O)c1ccc(Cl)cc1 (stereo unspecified),.,14.1µM*,-11.0%,17.8µM*,.,.
Cc1ccc2c(CN3CCN(C(=O)c4ccc(F)cc4)CC3)cc(=O)oc2c1,.,29.3%,-5.6%,-2.5%,2.3%,.
O=C(O)COc1ccccc1/C=N/n1c(C2CCCCC2)n[nH]c1=S,0.9,0.9%,-4.9%,25.1µM*,.,-0.8
Cc1ccccc1CNC(=O)CCC(=O)N1CC2CCCN2c2ccccc21 (stereo unspecified),.,-11.3%,?,?,8.4%,.
COc1ccc2c(CN3CCCCC3)cc(=O)oc2c1,5.2,.,.,.,.,7.2
CCOC(=O)C1CCN(c2nc3c(S(=O)(=O)c4ccccc4)nnn3c3ccsc23)CC1,.,34.5%,-6.8%,-5.1%,2.6%,.
CCC(CC)=NNc1cccc([N+](=O)[O-])c1,-10.9,1.1%,?,-35.8%,2.6%,-7.7
COc1ccc(C2NCCc3c2[nH]c2ccccc32)cc1CN1CCc2cc(OC)c(OC)cc2C1C (stereo unspecified),-19.4,4.4%,?,-24.3%[11.4 µM],.,-12.9
Cn1nnc(NC(=S)NC(=O)c2ccco2)n1,4.4,?,?,?,6.9%,-0.9
COc1cc(C)ccc1OCCCOc1cc(C)ccc1Cl,40.8,107.1%,.,68.3%,.,46.0
Cc1nn(C)cc1-c1n[nH]c(=S)n1-c1ccc(F)cc1,8.3,16.2%,-20.0%,5.62µM*,-1.9%,-0.1
Cc1ccc(C)c(NC(=S)NNc2ccc(F)cc2F)c1,-3.1,?,20µM*,31.6µM*,.,15.8
CCCC/C=C/C(NC(=O)Oc1cccc(C(F)(F)F)c1)c1ccccc1 (stereo unspecified),.,.,.,.,-5.1%,.
SMILES,Six1-Eya2 inh,HP1b chromo inh,BAZ2B inh,JMJD2A Tudor,TDP1 inh,CtBP-E1A blk
COC(=O)CSc1nnc(CNS(=O)(=O)c2ccc(C)cc2)n1C,3.8,27.2%,20.4%,11.0%,3.2%,-9.3
NC(=O)c1ccc(NC(=O)COC(=O)/C=C/c2ccc(Br)o2)cc1,?,?,.,20µM*,5.62µM*,-3.0
CC(NC(=O)CCCn1c(=O)c2cccn2c2cccnc21)c1ccccc1 (stereo unspecified),.,15.5%,-1.8%,-15.0%,5.1%,.
Cc1onc(-c2c(Cl)cccc2Cl)c1C(=O)NNc1ccccc1,-1.1,-30.2%,?,79.4µM*,10.1%,-24.9
CC(C)OC(=O)c1cccc(C(=O)O)n1,-0.1,5.9%,?,7.08µM*,3.3%,2.4
O=C1NC(=O)/C(=C/c2ccc(-c3cc(C(=O)O)ccc3Cl)o2)S1,-7.7,15.3%,-11.6%,-18.9%,31.6µM*,.
COc1ccc(-c2c(C)c3ccc(O)c(CN4CCCC(C)C4)c3oc2=O)cc1OC (stereo unspecified),.,23.3%[57 µM],?,4.9%,0.0%,.
COc1cccc(/C=N/NC(=O)C(=O)N/N=C/c2cccc(OC)c2O)c1O,?,37.3%,50.1µM*,100µM*,4.9%,?
CC(=O)c1cc(-c2ccccc2)n(CC(=O)N2CCN(C3CCCC3)CC2)c1C,-6.8,-13.5%,50.1µM*,11.6%[11.4 µM],3.3%,-0.7
O=C(O)c1ccc(-c2ccc(/C=c3/sc4nc5ccccc5n4c3=O)o2)cc1Cl,?,17.8µM*,39.8µM*,20µM*,.,-28.1
Fc1ccccc1N1CCN(Cc2cccnc2)CC1,1.2,?,56.2µM*,1.58µM*,.,5.4
COc1cc(OC)cc(C(=O)N2CCN(C3CCC(C)CC3)CC2)c1 (stereo unspecified),-3.6,?,.,56.2µM*,.,6.6
COc1ccccc1/C=C/c1nc(S(=O)(=O)c2ccccc2)c(N(C)C)o1,0.6,69.3%,70.8µM*,?,0.5%,8.0
CC1CCN(CC(=O)Nc2ccc(S(=O)(=O)N3CCCCC3)cc2)CC1,-1.0,23.9%,7.3%,-5.8%,2.9%,-17.2
COc1ccc(C(=O)Nc2nnc(SCc3cc(=O)n4cc(Cl)ccc4n3)s2)cc1,.,20.0%[57 µM],1.5%,-21.1%,-2.7%,.
CCOc1cc(NC(=O)c2ccccn2)c(OCC)cc1NC(=O)CC(C)C,-0.2,-9.9%,7.0%,20µM*,6.9%,-1.4
Cc1ccc(S(=O)(=O)Nc2cc(C)c(O)cc2C)cc1,4.9,22.8%,-21.1%,-16.1%,4.3%,-19.7
C=CCn1c(SCC(=O)Nc2ccc3c(c2)OCCO3)nnc1-c1ccccn1,-2.7,11.5%,?,89.1µM*,1.0%,2.8
OC(CNC1CCCCC1)COCCOc1ccc(Br)cc1 (stereo unspecified),2.1,24.4%,1.1%,-1.4%,5.5%,-12.9
CCOC(=O)c1c(-c2ccc(-c3ccccc3)cc2)csc1NC(=O)CNCCN(C)C,-17.0,-14.4%[57 µM],?,35.5µM*,.,-26.6
Cc1c(NC(=O)c2ccc(C(=O)Nc3c(C)n(C)n(-c4ccccc4)c3=O)cc2)c(=O)n(-c2ccccc2)n1C,10.0,39.4%,9.7%,-3.3%,.,.
COc1cccc(NC(=O)Cn2cc(S(=O)(=O)N3CCCC3)c(S(=O)(=O)N3CCCC3)c2)c1,.,5.3%,0.4%[57.1 µM],-28.8%,-6.3%,.
